Test systems include DU-145 prostate; K-562 leukemia; MALME-3M melanoma; MDA-MB-231 breast; RXF 393 renal; SF-268 CNS; SF-295 CNS; SF-539 CNS; UACC-257 melanoma; M14 melanoma.
Common to all, as to assay: NCI-60 one-dose screen, 48 h (100 = growth as untreated, 0 = no growth, -100 = all killed)
What all share (conditions): 10 µM unless noted

About 83,000 compounds went through this panel and 20% of them were active in at least one assay; those are over-represented in the sample as a whole.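 Single-concentration screen, 48 h exposure, 96-well plates. Endpoint: percent growth. Below 10 = active.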 Unmarked numbers belong to inactive results. Calls of active or inactive are those of the source.

Take `CSc1nc(-c2ccc(F)cc2)c(C#N)c(N2CCOCC2)n1`: the growth was 101% in the assay on DU-145 prostate; 92.9% with K-562 leukemia; 116% in the assay on MALME-3M melanoma; 92.5% in the assay on MDA-MB-231 breast; 91.3% in the assay with RXF 393 renal; 93.5% with SF-268 CNS. In addition, the growth was 92.2% in the assay with SF-295 CNS, 94.9% in the assay with SF-539 CNS, 91.9% in the assay with UACC-257 melanoma and 107% in the assay with M14 melanoma.

Take `COc1cc(NC(=O)Nc2cnc(Nc3ccc(N4CCOCC4)cc3)nc2Oc2ccc(C(F)(F)F)cc2)cc(OC)c1`: the growth in the assay on DU-145 prostate was 118%; in the assay with K-562 leukemia, 95.3%; in the assay on MALME-3M melanoma it was 118%; with MDA-MB-231 breast, 96.7%; in the assay with RXF 393 renal it was 110%; with SF-268 CNS it was 101%. The growth in the assay with SF-295 CNS is 111%; in the assay on SF-539 CNS, 103%; in the assay with UACC-257 melanoma, 101%; in the assay on M14 melanoma, 107%.

For `O=C(Nc1nc2ccc(C(F)(F)F)cc2s1)c1cc(Cl)ccc1O`, the growth with DU-145 prostate was 25.9%; in the assay with K-562 leukemia, 5.73% (active); in the assay on MALME-3M melanoma, -16.6% (active); in the assay on MDA-MB-231 breast, -10.5% (active); in the assay on RXF 393 renal, -2.8% (active); with SF-268 CNS, 19.5%. The growth is -31.2% (active) in the assay on SF-295 CNS, 14.6% with SF-539 CNS, -8.55% (active) with UACC-257 melanoma and 15.1% in the assay with M14 melanoma.

With `C#C[C@@]1(O)[C@@H](CO)O[C@@H](n2ccc3c(N)ncnc32)[C@@H]1O`, the growth in the assay on DU-145 prostate was 3.75% (active); in the assay with K-562 leukemia it was 4.79% (active); with MALME-3M melanoma, -13.2% (active); with MDA-MB-231 breast it was -14.7% (active); in the assay with RXF 393 renal it was -33.6% (active); with SF-268 CNS, 9.98% (active). In addition, the growth was 5.82% (active) in the assay with SF-295 CNS, 8.04% (active) with SF-539 CNS, 17.3% in the assay with UACC-257 melanoma and -38.6% (active) in the assay with M14 melanoma.

For the molecule `O=C(Nc1cccc(-c2cccc(F)c2)c1)C1CCN(Cc2cccc3cccnc23)CC1`, the growth was 72% in the assay on DU-145 prostate; -37.6% (active) with K-562 leukemia; -50% (active) in the assay with MALME-3M melanoma; 37.8% in the assay with MDA-MB-231 breast; 68.6% in the assay on RXF 393 renal; 56.8% in the assay with SF-268 CNS. The growth in the assay with SF-295 CNS is 56.1%; with SF-539 CNS, 69.5%; with UACC-257 melanoma, -2.39% (active); in the assay on M14 melanoma, -54% (active).

Regarding `O=c1[nH]nc(-c2ccccc2)c2sc(NC(=S)Nc3ccc(Cl)cc3)nc12`, the growth in the assay with DU-145 prostate is 94.8%; with K-562 leukemia, 80.6%; in the assay with MALME-3M melanoma, 105%; in the assay with MDA-MB-231 breast it was 101%; in the assay on RXF 393 renal, 102%; with SF-268 CNS, 93.3%. Also, the growth is 98.3% with SF-295 CNS, 98% in the assay on SF-539 CNS, 104% with UACC-257 melanoma and 97.4% with M14 melanoma.

As for `Cc1cnc(-c2ccc(-c3ccc(NC(=O)Nc4c(F)cc(F)cc4F)cc3F)c3c2C(=O)NC3)[nH]1`, the growth is 7.83% (active) in the assay on DU-145 prostate; 22.1% in the assay on K-562 leukemia; -3.16% (active) with MALME-3M melanoma; 36.5% in the assay with MDA-MB-231 breast; 21.5% in the assay with RXF 393 renal; 39.2% in the assay on SF-268 CNS. In addition, the growth was 58.8% with SF-295 CNS, 56.1% with SF-539 CNS, 43.8% in the assay on UACC-257 melanoma and 16.1% with M14 melanoma.

On to `OCCNc1nc(NCCO)nc(Nc2ccc(C3=NN(c4cc(Cl)cc(Cl)c4)C(c4ccccc4)C3)cc2)n1` (stereo not given), for which the growth was 45.8% in the assay on DU-145 prostate; 18.4% in the assay on K-562 leukemia; 59.2% in the assay with MALME-3M melanoma; 42.1% in the assay with MDA-MB-231 breast; 11% in the assay with RXF 393 renal; 50.8% with SF-268 CNS. Further, the growth with SF-295 CNS was 10%; with SF-539 CNS it was 38%; in the assay with UACC-257 melanoma it was 91.2%; with M14 melanoma it was 46.2%.

With `C(=C\c1cn(-c2ccccc2)nc1-c1ccccc1)/c1nnc(-c2c[nH]c3ccccc23)o1`, the growth in the assay on DU-145 prostate was 27%; in the assay with K-562 leukemia it was 61.5%; in the assay on MALME-3M melanoma it was 7.81% (active); with MDA-MB-231 breast, 9.62% (active); in the assay with RXF 393 renal, 53.5%; in the assay on SF-268 CNS it was 40.9%. Also, the growth was 29.8% with SF-295 CNS, 59.2% with SF-539 CNS, 107% with UACC-257 melanoma and 45.5% in the assay on M14 melanoma.

Regarding `NCCCn1c2c(c3cc(-c4ccn[nH]4)ccc3c1=O)C(=O)c1ccccc1-2`, the growth is 33.8% in the assay with DU-145 prostate; 6.99% (active) in the assay with K-562 leukemia; 75.2% in the assay with MALME-3M melanoma; 68.1% in the assay with MDA-MB-231 breast; 79.5% in the assay on RXF 393 renal; 52.8% in the assay on SF-268 CNS. In addition, the growth in the assay with SF-295 CNS was 61.7%; in the assay on SF-539 CNS it was 75.2%; in the assay with UACC-257 melanoma it was 102%; in the assay with M14 melanoma, 74.8%.

Take `COc1ccc(C2=NN(c3ccc(S(N)(=O)=O)cc3)C(c3ccc(Cl)cc3)C2)c(O)c1` (stereo not given): the growth was 99.2% in the assay on DU-145 prostate; 23% in the assay on K-562 leukemia; 93.5% in the assay on MALME-3M melanoma; 76.5% with MDA-MB-231 breast; 45.1% with RXF 393 renal; 83.8% with SF-268 CNS. The growth with SF-295 CNS is 46.3%; with SF-539 CNS it was 89.9%; in the assay on UACC-257 melanoma it was 57.3%; in the assay with M14 melanoma it was 51.3%.

As to `COc1ccc(-c2cc(-c3nnc(SCC(=O)Nc4ccc(/C(C)=N\O)cc4)o3)c3ccccc3n2)cc1`, the growth was 109% with DU-145 prostate; 96.5% with K-562 leukemia; 97.8% in the assay on MALME-3M melanoma; 114% in the assay on MDA-MB-231 breast; 106% in the assay on RXF 393 renal; 101% in the assay with SF-268 CNS. Moreover, the growth was 105% in the assay on SF-295 CNS, 111% with SF-539 CNS, 101% in the assay on UACC-257 melanoma and 115% with M14 melanoma.

Consider `C=C(C)[C@@H]1CC[C@]2(C(=O)N3CCN(C)CC3)CC[C@]3(C)[C@H](CC[C@@H]4[C@@]5(C)C/C(=C/c6ccco6)C(=O)C(C)(C)[C@@H]5CC[C@]43C)[C@@H]12`, for which the growth was 84.3% with DU-145 prostate; 36.2% in the assay on K-562 leukemia; 66.8% in the assay on MALME-3M melanoma; 58.8% in the assay on MDA-MB-231 breast; 45.2% with RXF 393 renal; 68.9% in the assay on SF-268 CNS. Besides, the growth in the assay with SF-295 CNS is 18.9%; in the assay with SF-539 CNS, 62%; in the assay on UACC-257 melanoma, 48.6%; in the assay on M14 melanoma, 59.9%.
